PubChem BioAssay AID556 (SRMLSC, 2006)
In all, about 65,000 compounds went through this assay and about 320 (0.49%) were called active.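 Rule for the calls: active = the 320 compounds with the highest percent inhibition in the single-dose primary screen, excluding strongly autofluorescent ones (cut at about 32% in these data); inactive = the rest, inconclusive results apart.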 Shown is part of a subset that was picked to be rich in actives.

Tested on: diphosphomevalonate decarboxylase (Streptococcus pneumoniae D39)
Test: diphosphomevalonate decarboxylase activity blockers – biochemical, PK/LDH-coupled NADH fluorescence, primary screen (AID 556);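 for inhibition: kinetic rate of NADH fluorescence loss reporting ADP formed by the decarboxylase; 0% = full reaction rate with carrier and 100% = no-substrate background rate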
Settings: purified DPM-DC, at 10 µM; stronger effect = higher value unless noted

Structure (SMILES) | inhibition | outcome
Cc1nc(SCC(=O)Nc2cc(C)on2)c2c(C)c(C)sc2n1 | inactive | –
Cc1cc(=O)[nH]c(=S)[nH]1 | inactive | –
COc1ccc(-n2nnc3c(=O)n(CC(=O)N4CCC(Cc5ccccc5)CC4)cnc32)cc1 | inactive | –
CC(=O)c1cc(-c2ccccc2)[nH]c1N1CCCC1 | 1% (inactive) | –
CCC(c1nnnn1Cc1ccccc1)N(Cc1cc2cc(OC)ccc2[nH]c1=O)CC1CCCO1 (stereo not given) | 5% (inactive) | –
CCOC(=O)CCCNC(=O)CN1C(=O)NC(CCc2ccccc2)C1=O (stereo not given) | inactive | –
CCOc1ccc(-c2nnn(CC(=O)N3CCN(c4ccc(F)cc4)CC3)n2)cc1OCC | 0% [measured here: pilot screen trials, stronger effect = higher value] | inactive
COc1ccc(OC)c(NC(=O)CN2CCN(C(=O)c3ccco3)CC2)c1 | inactive | –
CC1(C)CC(CCC(=O)Nc2ccccc2Cl)C(=O)O1 (stereo not given) | inactive | –
COc1ccc(CCNC(=O)CN2CCC(n3nnc4cc(F)ccc43)CC2)cc1OC | inactive | –
O=C1[C@@H]2C(Cc3ccc(O)cc3)NC3(C(=O)Nc4ccc(F)cc43)[C@@H]2C(=O)N1c1ccc(F)cc1 (stereo not given in full) | inactive | –
CCOC(=O)c1ccc(N2C(=O)CC(Sc3nc(O)c(CC)c(=O)[nH]3)C2=O)cc1 (stereo not given) | inactive | –
CSc1ccc(NC(=O)N2CC(C)OC(C)C2)cc1 (stereo not given) | inactive | –
COc1ccc2[nH]c(=O)c(CN(Cc3nnnn3CCc3ccccc3)CC3CCCO3)cc2c1 (stereo not given) | 2% (inactive) | –
CC(C)c1nc(-c2ccccn2)no1 | inactive | –
CC(=O)NCC(=O)N(C)C(C(=O)Nc1ccc2c(c1)OCCO2)c1ccccc1 (stereo not given) | inactive | –
O=C(O)CCCC(=O)Nc1ccccc1-n1ccnc1 | inactive | –
COc1ccc(-n2c(Cc3cccn3C)nnc2SCC(=O)Nc2cc(C)cc(C)c2)cc1 | inactive | –
Cc1nc(C)c(C(=O)Nc2cccc(C)c2C)o1 | inactive | –
CCOC(=O)c1sc(NC(=O)c2cc(S(=O)(=O)N3CCOCC3)ccc2C)nc1C | 11% (inactive) | –
O=C(c1cc(-c2cccs2)on1)N1CCCCC1 | inactive | –
CCOC(=O)/C=c1\s/c(=C\c2ccccc2OC)c(=O)n1CC(=O)N1CCOCC1 | 4% (inactive) | –
CCOC(=O)CNC(=O)CSc1nnc(COc2ccc(Cl)cc2)n1CC | 2% (inactive) | –
Cc1oc(-c2ccccc2F)nc1CS(=O)(=O)CC(=O)NCCCN(C)C1CCCCC1 | 9% (inactive) | –
COc1ccc(C2CC(c3ccc(Cl)cc3Cl)Nc3nc(N)nn32)cc1OC (stereo not given) | inactive | –

Structure (SMILES) | inhibition | outcome
Cc1cc(C)cc(OCc2nnc(SCC(=O)OC3CCCCC3)o2)c1 | inactive | –
O=C(c1cc(-c2cccc(O)c2)on1)N1CCc2ccccc2C1 | 1% (inactive) | –
CCOc1ccccc1N(CC(=O)Nc1ccccc1C(=O)OC)S(C)(=O)=O | inactive | –
CCOC(=O)CSc1nccc(N(C)C)c1C#N | inactive | –
CCOC(=O)c1c(-n2cnnn2)sc(C)c1C | 2% (inactive) | –
Cc1ccc(N2CCN(c3ccc(C)cc3)C2c2ccccn2)cc1 | inactive | –
Cc1ccc(N(C(=O)CC2NC(=O)NC2=O)C2(C(=O)NC3CCCC3)CCCCC2)cc1 (stereo not given) | inactive | –
Cc1ccc(S(=O)(=O)N2CCCC2C(=O)NCc2ccco2)cc1 (stereo not given) | 4% (inactive) | –
Cc1cc(=O)cc(C)[nH]1 | 42% (active) | –
O=C(CSc1nnnn1C1CCCC1)Nc1ccc2c(c1)OCCO2 | inactive | –
Cn1c2c(c(=O)n(C)c1=O)C1c3ccccc3OCC1C(C)(C)O2 (stereo not given) | 10% (inactive) | –
O=C(O)c1ccc(-n2cccc2)cc1O | 1% (inactive) | –
CN(CC(=O)NC1CCCCC1)S(=O)(=O)c1cccc2cccnc12 | inactive | –
COc1ccc(S(=O)(=O)N2CCC(C(=O)N3CCc4ccccc4C3)CC2)cc1OC | inactive | –
CCOc1ccc(/C(O)=C2/C(=O)C(=O)N(Cc3cccnc3)C2c2ccc(N(C)C)cc2)c(C)c1 (stereo not given) | 2% (inactive) | –
COc1ccc2[nH]c(=O)c(CN(CC3CCCO3)C(=O)Nc3ccccc3)cc2c1 (stereo not given) | 33% (active) | –
N#CCCN1CCN(S(=O)(=O)c2ccc(S(=O)(=O)N3CCCC3)cc2)CC1 | 7% (inactive) | –
COc1cccc(C2/C(=C(/O)c3ccncc3)C(=O)C(=O)N2CCCN(C)C)c1 (stereo not given) | 16% (inactive) | –
Cc1ccc2cc3cc(C(=O)N4CCCCCC4)oc3nc2c1 | 33% (active) | –
COc1cc(Cl)c(S(=O)(=O)N2CCN(Cc3ccc4c(c3)OCO4)CC2)cc1Cl | inactive | –
O=C(Oc1ccccc1)c1ccc2nccnc2c1 | inactive | –
O=C1NC2(CCCCC2)N=C1c1ccccc1 | inactive | –
Cc1ccc(C(=O)N2CCCCCC2)cc1Br | inactive | –
CCOC(=O)c1ccc(N2C(=O)CC(N3CC(C)OC(C)C3)C2=O)cc1 (stereo not given) | inactive | –
